In all, about 35,000 sequences were measured (“fluorescence intensity (a.u.)”: median about 10,000, highest 2% from about 52,000 on). Many of the other results were omitted from the sample, so the highest values are more common in it than they were.

The target of this assay is T1, OsWOX13 (Oryza sativa, UniProt Q5QMM3 1-267).
T1 sequence: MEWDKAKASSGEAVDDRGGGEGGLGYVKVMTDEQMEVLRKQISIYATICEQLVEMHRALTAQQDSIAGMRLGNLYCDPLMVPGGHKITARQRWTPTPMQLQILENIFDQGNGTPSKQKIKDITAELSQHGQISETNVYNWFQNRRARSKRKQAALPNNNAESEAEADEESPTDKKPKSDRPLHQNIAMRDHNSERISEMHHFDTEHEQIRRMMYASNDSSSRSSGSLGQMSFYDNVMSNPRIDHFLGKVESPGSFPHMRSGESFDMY
Put plainly: protein-binding microarray (RPBM); PBS, 2% BSA, 51.3 ng/ul salmon testes DNA, 50 uM zinc acetate, 200 nM TF, 25 C, 1 h; high values mean tight binding. As to conditions: protein: recombinant; tags: N-terminal polyhistidine and DsRed monomer fusion (pET32a); label: CyDye5-dUTP incorporated in the synthesized complementary strand; 3' TTTTT single-stranded linker to array surface; dsDNA, one strand shown. In outline:
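Transcription factors were made in E. coli BL21-CodonPlus as N-terminal fusions to a polyhistidine tag and DsRed, then purified on Ni–NTA. After primer extension with Cy5-dUTP and blocking with 2% BSA, a custom Agilent array was exposed for 1 h at 25 °C to 200 nM protein in PBS, 2% BSA, salmon testes DNA and 50 µM zinc acetate. Washed arrays were scanned on an Axon 4000B, and the binding signal is per-feature fluorescence intensity in arbitrary units.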
In the case of “TTAAATGATAGAAATACAATTATTACGGAATAGAATGTAGCGGAGTCACCTAGTGCAG”, the binding signal was 29100 fluorescence intensity (a.u.).
As for “GGTTTAAATTTTAAAAGTTTGATCAAATATTATCCTAAACCGGAGTCACCTAGTGCAG”, the binding signal is 4900 fluorescence intensity (a.u.).
“TAGCTAGATTGATAATGTACATATATGAATTTGTATGCGACGGAGTCACCTAGTGCAG”: the binding signal is 55500 fluorescence intensity (a.u.).
“TGGAAGAAATTGATGTAATGCTCTGGCCTTTTCATGGATACGGAGTCACCTAGTGCAG”: the binding signal was 8100 fluorescence intensity (a.u.).
For the sequence “TCGCCAATGATTGATCGCCTCATTCCCTCCTCCTCCTCCTCGGAGTCACCTAGTGCAG”, the binding signal is 57300 fluorescence intensity (a.u.).
With “GTCAATTTAGATTGCCGCGCTTACAATTAGTTCTCAGGAACGGAGTCACCTAGTGCAG”, the binding signal is 15100 fluorescence intensity (a.u.).
In the case of “TGGGATTGGGAAATAAATGAAGGGTTAGGATTAAATGGAACGGAGTCACCTAGTGCAG”, the binding signal was 24100 fluorescence intensity (a.u.).
Regarding “TTCATTAATTGATTATTACTAGTAGGGATGGTTGGTTCAACGGAGTCACCTAGTGCAG”, the binding signal is 30700 fluorescence intensity (a.u.).
The same measure for “GCACCTTTCAAATTCATCTGATTTATGCATTCTTCTGTAACGGAGTCACCTAGTGCAG”: 3340 fluorescence intensity (a.u.); for “ATGAAATGATTTGATTGAAATATTATGAAATGATTTGAGACGGAGTCACCTAGTGCAG”: 39500 fluorescence intensity (a.u.).
The figure for “ATTATGTAAATTTTGACTAATGTTTAGTCGAAGTGCAAGTCGGAGTCACCTAGTGCAG” is 8100 fluorescence intensity (a.u.).
The same measure for “ATTGGCTAGATTGGAAGCAAGAGAAGCTGCAGCGAAGGCACGGAGTCACCTAGTGCAG”: 7860 fluorescence intensity (a.u.); for “TAAATTTAAACGGTAAATTAAGGAGAGGGAGGTCATTCTTCGGAGTCACCTAGTGCAG”: 6560 fluorescence intensity (a.u.); for “TGTGACAAACAATGATTACCAAGCTTTTGGGGAAATATAGCGGAGTCACCTAGTGCAG”: 16900 fluorescence intensity (a.u.).
As for “TCATTTCTCCAATCATAGGAGCTGGCGCATTGATCGATCACGGAGTCACCTAGTGCAG”, the binding signal was 6160 fluorescence intensity (a.u.).
Turning to “TCAAATATGACTAAATTAGTAGTTAAGTAGTATGGGAGAACGGAGTCACCTAGTGCAG”, the binding signal is 13400 fluorescence intensity (a.u.).
As to “TGTTAGATGATAAAACATGATTAATATTTTATGTGTGACTCGGAGTCACCTAGTGCAG”, the binding signal was 4360 fluorescence intensity (a.u.).
For the sequence “TTAAGATAGAGGAAACATTGATTGTATGCATGCTATATATCGGAGTCACCTAGTGCAG”, the binding signal is 3750 fluorescence intensity (a.u.).
In the case of “ACAAAATAAAATGATGGGCATTTTCTTCAGTTACAATTTCCGGAGTCACCTAGTGCAG”, the binding signal is 3910 fluorescence intensity (a.u.).
The same measure for “AACAGCTGATGAGTGATGATTGACAGACATCACACGCGGACGGAGTCACCTAGTGCAG”: 57600 fluorescence intensity (a.u.); for “CCTCCTGTTAACTCGTATCACCTCCCTCCCTCACTGAACCCGGAGTCACCTAGTGCAG”: 7850 fluorescence intensity (a.u.); for “TCTGACCTGAAAGTCTCAATCAGACAGCTTTCGAAAAGGACGGAGTCACCTAGTGCAG”: 4260 fluorescence intensity (a.u.).
The same measure for “TCATAACTAATATTTAAATGGTATTTGAACATCCCATGGACGGAGTCACCTAGTGCAG”: 9720 fluorescence intensity (a.u.); for “GGTTTATTCAATTATGAAATTTTACTCCCCTATGTACTAACGGAGTCACCTAGTGCAG”: 11100 fluorescence intensity (a.u.); for “TATTAAATTGGCTATAGGTGATTTGGAGCTAATAGTTAGCCGGAGTCACCTAGTGCAG”: 24000 fluorescence intensity (a.u.).
The same measure for “TTACTAGATTTATCATTAAACATACTATCATAATATGCAACGGAGTCACCTAGTGCAG”: 6040 fluorescence intensity (a.u.); for “ATGATTGTTGGAGCAAGGCCCAGCCCAAGGTAGCGTACATCGGAGTCACCTAGTGCAG”: 13400 fluorescence intensity (a.u.).
Regarding “AATATTATTTATATGTAATTACATAAGTAATATGTAATTTCGGAGTCACCTAGTGCAG”, the binding signal was 9490 fluorescence intensity (a.u.).
For “TAAGTAATTGATTGGTAGCCAGCTTCTAACTTCTAGCTTACGGAGTCACCTAGTGCAG”, the binding signal was 63600 fluorescence intensity (a.u.).
On to “ATTAATCGCTAATTAGGATAATTAATCACTAATTAGTATTCGGAGTCACCTAGTGCAG”, for which the binding signal was 43700 fluorescence intensity (a.u.).
In the case of “GATTAATTGAAAGTTTACATGGACGACGTTGACTCGGGGCCGGAGTCACCTAGTGCAG”, the binding signal was 54700 fluorescence intensity (a.u.).
For “AAATGATTTGATCTAAATTGATAAGTTACTGAGGAGTGCGCGGAGTCACCTAGTGCAG”, the binding signal was 64800 fluorescence intensity (a.u.).
As for “AGCGATTAGTAAGTGGATTGGATCTAACTAAGCTTGCTACCGGAGTCACCTAGTGCAG”, the binding signal is 9310 fluorescence intensity (a.u.).
For the sequence “AGGGAAAGTTGTGATTGAGGGAGGATGTTAGATAATGTTACGGAGTCACCTAGTGCAG”, the binding signal is 10100 fluorescence intensity (a.u.).
For “AAGAATTAATTAATGTTTAACTAGATGGCCTTATTATCTCCGGAGTCACCTAGTGCAG”, the binding signal is 34300 fluorescence intensity (a.u.).
For the sequence “AATGATTAGAATTTGGTAAAGTAGAGGACAAAGATAAAATCGGAGTCACCTAGTGCAG”, the binding signal is 7910 fluorescence intensity (a.u.).
The same measure for “AAAATTTAATTGATTATATGCTAATAACTTTCTTGTTTTGCGGAGTCACCTAGTGCAG”: 51600 fluorescence intensity (a.u.).
In the case of “ATGATTGCTTAAGAATAATTGGTGACTTGCTACGAATGTGCGGAGTCACCTAGTGCAG”, the binding signal is 51300 fluorescence intensity (a.u.).
The figure for “GAATTAAATGATGTGTGAATAATGGATGGCTAGGATGCAACGGAGTCACCTAGTGCAG” is 9780 fluorescence intensity (a.u.).
For “TTATGACCGGTTTTGATTAGTTAAGAGACGCCAGATATCTCGGAGTCACCTAGTGCAG”, the binding signal is 14300 fluorescence intensity (a.u.).
As for “ATTAATGATTGATAGTCAGTCACTTAGCCATGTTATTTTGCGGAGTCACCTAGTGCAG”, the binding signal is 65500 fluorescence intensity (a.u.).
Turning to “GTGGCTGTGATTGTGTGATTGTGTACCTGTTTGTAGTGAACGGAGTCACCTAGTGCAG”, the binding signal is 20500 fluorescence intensity (a.u.).

(Values after article PMC7819943, “Rice protein-binding microarrays: a tool to detect cis-acting elements near promoter regions in rice”.)
